# Results published in the supplement of paper PMC10849652.
# Targets with a hit are over-represented here; the source holds about 8,800 in all. About 0.5% of all pairs of compound and target were hits. A number with no mark means an inactive call.
# Columns and labels:
# Experiment in all cases: log2 fold change, soluble protein after heating vs DMSO (PISA); higher = thermal stabilisation; K562 lysate, 10 uM; active = over 0.2 and 3.5 SD of the protein, either way, in both replicates (recomputed)
# erlotinib = compound: C#Cc1cccc(Nc2ncnc3cc(OCCOC)c(OCCOC)cc23)c1 [erlotinib]
# How it was run: (§1)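 Quantification was by TMTpro 16plex LC-MS/MS with equalised channel sums, applied to the supernatant after 21,000xg for 90 min. Samples were crude K562 extract at 1 mg/mL protein in PBS pH 7.4 with 1 mM MgCl2, treated with 10 μM compound for 30 min, heated for 3 min across 48°C-58°C, pooled and brought to 0.5% NP-40 at 4°C. Values are log-two fold changes in thermal stability relative to solvent controls, from duplicates.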
# [1] = compound: C/C(=N\NC(=O)C1=CC(=CC=C1)S(=O)(=O)N2CCOCC2)/C3=C(C=CC(=C3)Cl)O
# How it was run: as §1
# [2] = compound: C1=CC(=CC=C1C2=NC3=C(N2)C=C(C=C3)C(=O)N)OC4=CC=C(C=C4)Cl
# How it was run: as §1
# [3] = compound: C1=CC2=C(C=CC(=C2)/C=C\3/C(=O)NC(=NCC4=CC=CS4)S3)N=C1
# How it was run: as §1
# [4] = compound: C1=CC2=NC=CN=C2C=C1/C=C/3\C(=O)NC(=O)S3
# How it was run: as §1
# [5] = compound: C1=CC=C(C=C1)C2=NC(=C(N2)C3=CC=NC=C3)C4=CC(=C(C=C4)Cl)O
# How it was run: as §1
# [6] = compound: C1=CC=C2C(=C1)C3=NNC4=CC=CC(=C43)C2=O
# How it was run: as §1
# [7] = compound: C1CCN(C1)C(=O)NC2=CC=CC(=C2)NC3=NC=C(C(=N3)NCCC4=CN=CN4)Br
# How it was run: as §1
# [8] = compound: C1CN(CCC1(CC2=CC=C(C=C2)Cl)N)C3=NC=NC4=C3C=CN4
# How it was run: as §1
# IRAK-1-4 Inhibitor I = compound: C1COCCN1CCN2C3=CC=CC=C3N=C2NC(=O)C4=CC(=CC=C4)[N+](=O)[O-] [IRAK-1-4 Inhibitor I]
# How it was run: as §1
# Chain of UniProt P53370 (P53370 whole entry, looked up): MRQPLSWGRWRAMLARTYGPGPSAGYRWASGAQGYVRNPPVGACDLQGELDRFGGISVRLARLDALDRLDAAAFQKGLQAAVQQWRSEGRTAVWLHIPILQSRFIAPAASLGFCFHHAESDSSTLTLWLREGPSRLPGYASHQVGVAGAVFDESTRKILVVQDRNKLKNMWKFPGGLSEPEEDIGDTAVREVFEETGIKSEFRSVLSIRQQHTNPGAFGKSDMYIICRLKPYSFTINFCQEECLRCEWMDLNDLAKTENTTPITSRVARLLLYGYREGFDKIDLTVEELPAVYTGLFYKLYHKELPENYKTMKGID
# Chain of UniProt P84157 (P84157 whole entry, looked up): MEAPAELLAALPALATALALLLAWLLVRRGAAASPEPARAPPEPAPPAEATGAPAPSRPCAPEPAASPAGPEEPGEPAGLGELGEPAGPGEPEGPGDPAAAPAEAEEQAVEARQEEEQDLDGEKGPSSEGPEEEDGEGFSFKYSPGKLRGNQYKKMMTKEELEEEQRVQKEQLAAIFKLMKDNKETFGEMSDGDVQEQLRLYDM
# Chain of UniProt P48552 (P48552 whole entry, looked up): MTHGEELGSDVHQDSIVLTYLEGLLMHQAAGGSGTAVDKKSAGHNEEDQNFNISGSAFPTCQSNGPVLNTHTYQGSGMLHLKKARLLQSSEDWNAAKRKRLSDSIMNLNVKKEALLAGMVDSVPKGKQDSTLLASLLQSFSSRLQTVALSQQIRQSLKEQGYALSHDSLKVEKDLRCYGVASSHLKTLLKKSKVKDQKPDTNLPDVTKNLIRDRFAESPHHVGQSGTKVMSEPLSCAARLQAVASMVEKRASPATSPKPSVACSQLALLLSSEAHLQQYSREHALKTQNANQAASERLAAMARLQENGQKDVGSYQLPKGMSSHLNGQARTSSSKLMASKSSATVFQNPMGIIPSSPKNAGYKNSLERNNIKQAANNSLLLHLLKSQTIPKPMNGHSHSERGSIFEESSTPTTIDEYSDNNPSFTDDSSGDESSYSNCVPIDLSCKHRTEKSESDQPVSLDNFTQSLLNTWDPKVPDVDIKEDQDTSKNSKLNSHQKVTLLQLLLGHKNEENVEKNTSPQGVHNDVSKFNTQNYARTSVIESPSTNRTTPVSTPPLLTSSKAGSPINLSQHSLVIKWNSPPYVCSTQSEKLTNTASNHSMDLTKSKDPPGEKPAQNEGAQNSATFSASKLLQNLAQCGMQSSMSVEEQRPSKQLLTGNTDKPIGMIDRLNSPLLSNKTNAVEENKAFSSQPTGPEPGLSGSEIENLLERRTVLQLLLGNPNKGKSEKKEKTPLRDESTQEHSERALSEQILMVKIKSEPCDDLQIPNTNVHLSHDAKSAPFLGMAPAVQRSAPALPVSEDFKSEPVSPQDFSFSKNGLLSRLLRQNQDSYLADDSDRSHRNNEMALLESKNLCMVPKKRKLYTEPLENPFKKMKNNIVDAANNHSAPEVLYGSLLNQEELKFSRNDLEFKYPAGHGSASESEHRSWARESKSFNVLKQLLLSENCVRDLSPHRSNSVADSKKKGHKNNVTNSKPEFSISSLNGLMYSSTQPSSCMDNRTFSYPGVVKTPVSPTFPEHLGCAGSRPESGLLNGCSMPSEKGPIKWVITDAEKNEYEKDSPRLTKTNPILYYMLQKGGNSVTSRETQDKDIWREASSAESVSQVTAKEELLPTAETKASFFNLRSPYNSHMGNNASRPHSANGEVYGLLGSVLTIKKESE
# Chain of UniProt Q9BZ23 (Q9BZ23 whole entry, looked up): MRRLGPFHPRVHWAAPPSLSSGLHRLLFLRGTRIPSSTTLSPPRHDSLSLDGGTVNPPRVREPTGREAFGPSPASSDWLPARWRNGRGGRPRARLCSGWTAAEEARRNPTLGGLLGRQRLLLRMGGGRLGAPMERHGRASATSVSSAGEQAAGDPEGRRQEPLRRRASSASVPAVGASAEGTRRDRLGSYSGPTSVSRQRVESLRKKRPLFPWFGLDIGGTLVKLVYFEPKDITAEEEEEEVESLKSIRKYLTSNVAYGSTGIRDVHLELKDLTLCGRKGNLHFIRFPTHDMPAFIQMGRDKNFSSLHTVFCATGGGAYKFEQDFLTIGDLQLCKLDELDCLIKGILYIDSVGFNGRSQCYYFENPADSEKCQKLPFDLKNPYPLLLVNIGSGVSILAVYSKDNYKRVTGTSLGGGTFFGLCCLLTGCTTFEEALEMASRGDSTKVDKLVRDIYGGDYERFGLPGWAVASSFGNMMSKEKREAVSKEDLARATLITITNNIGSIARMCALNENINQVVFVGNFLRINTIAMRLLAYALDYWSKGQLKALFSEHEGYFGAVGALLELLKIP
# Chain of UniProt Q5JRK9 (Q5JRK9 whole entry, looked up): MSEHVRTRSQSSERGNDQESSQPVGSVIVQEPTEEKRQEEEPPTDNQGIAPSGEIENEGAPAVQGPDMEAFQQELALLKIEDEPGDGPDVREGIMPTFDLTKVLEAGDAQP
# Chain of UniProt P47900 (P47900 whole entry, looked up): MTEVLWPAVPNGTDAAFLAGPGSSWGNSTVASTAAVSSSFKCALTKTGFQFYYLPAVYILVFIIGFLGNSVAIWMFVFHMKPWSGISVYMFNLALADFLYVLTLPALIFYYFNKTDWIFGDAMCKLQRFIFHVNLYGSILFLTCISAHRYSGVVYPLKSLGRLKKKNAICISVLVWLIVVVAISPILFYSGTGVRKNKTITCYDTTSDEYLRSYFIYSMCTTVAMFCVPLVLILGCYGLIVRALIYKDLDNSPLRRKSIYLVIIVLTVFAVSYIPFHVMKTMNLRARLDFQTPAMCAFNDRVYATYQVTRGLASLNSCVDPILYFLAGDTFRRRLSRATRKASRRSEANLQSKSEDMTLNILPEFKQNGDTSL
# Chain of UniProt P13533 (P13533 whole entry, looked up): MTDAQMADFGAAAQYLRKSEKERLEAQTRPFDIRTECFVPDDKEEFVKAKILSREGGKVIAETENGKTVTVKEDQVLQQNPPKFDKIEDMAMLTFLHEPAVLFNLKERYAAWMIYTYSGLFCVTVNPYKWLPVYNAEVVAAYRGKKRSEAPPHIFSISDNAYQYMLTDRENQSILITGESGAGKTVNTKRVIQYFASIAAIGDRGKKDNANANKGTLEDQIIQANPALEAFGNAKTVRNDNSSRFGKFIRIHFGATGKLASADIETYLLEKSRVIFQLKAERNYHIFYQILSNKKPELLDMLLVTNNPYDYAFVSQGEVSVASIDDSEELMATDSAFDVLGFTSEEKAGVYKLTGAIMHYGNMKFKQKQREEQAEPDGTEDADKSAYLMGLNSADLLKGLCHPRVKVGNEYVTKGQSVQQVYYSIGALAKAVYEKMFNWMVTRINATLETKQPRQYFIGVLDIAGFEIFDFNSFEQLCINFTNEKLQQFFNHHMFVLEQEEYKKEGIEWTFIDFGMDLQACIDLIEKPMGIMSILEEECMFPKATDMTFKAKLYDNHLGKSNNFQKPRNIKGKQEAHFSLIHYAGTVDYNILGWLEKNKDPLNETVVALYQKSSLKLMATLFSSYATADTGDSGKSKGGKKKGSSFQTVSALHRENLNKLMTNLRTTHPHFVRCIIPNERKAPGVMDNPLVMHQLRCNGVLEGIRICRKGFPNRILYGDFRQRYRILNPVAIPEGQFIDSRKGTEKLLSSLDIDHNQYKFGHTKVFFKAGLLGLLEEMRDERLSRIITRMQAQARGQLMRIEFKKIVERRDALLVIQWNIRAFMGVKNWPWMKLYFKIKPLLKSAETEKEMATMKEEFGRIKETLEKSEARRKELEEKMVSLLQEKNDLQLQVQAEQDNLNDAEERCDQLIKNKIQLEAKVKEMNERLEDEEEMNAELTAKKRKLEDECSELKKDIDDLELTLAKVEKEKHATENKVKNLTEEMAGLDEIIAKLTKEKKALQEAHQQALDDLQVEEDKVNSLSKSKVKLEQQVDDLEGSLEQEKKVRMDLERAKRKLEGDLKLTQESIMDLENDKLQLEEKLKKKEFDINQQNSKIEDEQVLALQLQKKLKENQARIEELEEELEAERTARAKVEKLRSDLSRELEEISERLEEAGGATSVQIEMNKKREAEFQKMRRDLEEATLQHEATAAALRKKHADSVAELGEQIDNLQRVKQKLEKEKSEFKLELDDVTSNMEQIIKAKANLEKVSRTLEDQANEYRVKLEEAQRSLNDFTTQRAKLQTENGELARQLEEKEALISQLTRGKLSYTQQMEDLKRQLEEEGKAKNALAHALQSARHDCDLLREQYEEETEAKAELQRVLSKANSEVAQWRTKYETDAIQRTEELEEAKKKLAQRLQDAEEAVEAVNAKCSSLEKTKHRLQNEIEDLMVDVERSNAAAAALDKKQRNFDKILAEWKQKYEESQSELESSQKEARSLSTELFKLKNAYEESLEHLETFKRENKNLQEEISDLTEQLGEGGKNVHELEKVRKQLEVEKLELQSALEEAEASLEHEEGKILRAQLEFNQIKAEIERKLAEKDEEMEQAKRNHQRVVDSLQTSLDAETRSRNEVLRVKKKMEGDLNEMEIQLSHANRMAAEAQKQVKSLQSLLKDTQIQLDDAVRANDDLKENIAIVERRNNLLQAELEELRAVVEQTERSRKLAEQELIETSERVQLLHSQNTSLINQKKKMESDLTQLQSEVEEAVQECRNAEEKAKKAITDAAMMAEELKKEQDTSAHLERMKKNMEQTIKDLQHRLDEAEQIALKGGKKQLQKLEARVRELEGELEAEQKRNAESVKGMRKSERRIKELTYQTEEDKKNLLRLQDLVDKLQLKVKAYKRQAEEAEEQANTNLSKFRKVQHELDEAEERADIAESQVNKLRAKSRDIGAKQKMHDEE
# Chain of UniProt O60829 (O60829 whole entry, looked up): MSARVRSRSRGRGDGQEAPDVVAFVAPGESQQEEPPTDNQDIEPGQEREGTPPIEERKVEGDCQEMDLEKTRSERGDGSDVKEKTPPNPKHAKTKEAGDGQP
# Chain of UniProt Q9BRA0 (Q9BRA0 whole entry, looked up): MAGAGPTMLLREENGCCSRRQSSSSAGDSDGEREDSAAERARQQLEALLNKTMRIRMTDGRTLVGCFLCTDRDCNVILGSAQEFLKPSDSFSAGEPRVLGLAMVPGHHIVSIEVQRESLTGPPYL
Target,log2 fold change (erlotinib),log2 fold change [1],log2 fold change [2],log2 fold change [3],log2 fold change [4],log2 fold change [5],log2 fold change [6],log2 fold change [7],log2 fold change [8],log2 fold change (IRAK-1-4 Inhibitor I)
NSUN7 (UniProt Q8NE18),-0.037,-0.271,0.019,-0.095,0.198,-0.031,-0.087,-0.026,-0.042,0.068
PAGE2B (UniProt Q5JRK9),0.056,0.038,-0.033,-0.085,–,-0.021,0.093,0.055,0.055,0.148
NUDT6 (UniProt P53370),-0.01,0.113,-0.02,-0.518 (active),–,-0.008,0.111,-0.06,0.06,0.032
NR2C2 isoform 2 (UniProt P49116),0.006,0.135,-0.014,0.134,-0.012,0.064,-0.035,0.061,-0.041,-0.019
NFAT5 isoform 4 (UniProt O94916),–,–,–,–,0.161,–,–,–,–,–
PANK2 (UniProt Q9BZ23),–,-0.012,–,-0.019,0.011,-0.078,-0.044,-0.008,-0.06,0.14
MXRA7 (UniProt P84157),-0.001,0.062,0.118,0.17,–,-0.062,-0.135,0.02,0,-0.043
PARD3B (UniProt Q8TEW8),0.025,–,-0.084,–,–,–,–,–,–,–
ORC1 (UniProt Q13415),–,–,–,–,–,–,–,0.216,0.05,–
NPLOC4 (UniProt I3L3I1),–,–,–,–,-0.029,–,–,-0.128,0.046,–
NUB1 (UniProt H7C5N1),–,–,–,–,–,0.163,–,–,–,0.183
NR2F2 (UniProt P24468),-0.007,–,0,–,-0.192,0.076,–,–,–,0.048
NRIP1 (UniProt P48552),0.031,–,0,–,-0.033,0.024,–,–,–,0.114
MYBL2 (UniProt P10244),0.02,0.014,-0.011,0.035,–,0.005,0.078,-0.013,-0.036,0.009
MYO9A isoform 4 (UniProt B2RTY4),0.074,0.008,-0.125,-0.045,0.153,-0.007,-0.05,–,–,-0.059
NCKAP1L (UniProt P55160),0.005,-0.06,-0.006,0.196,0.055,-0.032,-0.156,0.06,0.084,0.06

Target,log2 fold change (erlotinib),log2 fold change [1],log2 fold change [2],log2 fold change [3],log2 fold change [4],log2 fold change [5],log2 fold change [6],log2 fold change [7],log2 fold change [8],log2 fold change (IRAK-1-4 Inhibitor I)
PAGE4 (UniProt O60829),-0.423,–,0.098,–,0.034,0.015,–,-0.068,-0.095,-0.034
NFATC4 isoform 2 (UniProt Q14934),–,-0.627 (active),–,-0.132,-0.064,–,-0.224,-0.07,-0.012,–
MYLK (UniProt Q15746),–,-0.067,–,0.027,0.025,–,0.345,0.106,-0.262,–
NEBL (UniProt O76041),-0.014,-0.028,0.05,0.015,-0.048,0.001,-0.082,-0.087,0.013,0.054
PAPOLG (UniProt Q9BWT3),0,-0.068,-0.092,0.035,–,0.055,0.041,-0.086,0.104,0.136
NUMB (UniProt P49757),-0.029,0.01,0.044,-0.052,-0.009,-0.009,-0.029,-0.107,-0.043,0.022
OSBPL1A (UniProt Q9BXW6),0.235,–,0.205,–,0.038,–,–,–,–,–
P2RY1 (UniProt P47900),-0.014,–,-0.07,–,0.148,0.023,–,-0.024,0.094,0.07
MYH6 (UniProt P13533),0.107,–,0.08,–,0.304,0.029,–,-0.049,0.115,0.052
N4BP2 (UniProt Q86UW6),0.04,-0.029,-0.09,0.069,-0.015,0.001,0.106,-0.021,-0.068,-0.022
NAA16 (UniProt Q6N069),–,-0.036,–,-0.022,0.027,-0.127,-0.206,0.136,-0.038,0.017
NAA38 isoform 2 (UniProt Q9BRA0),0.049,-0.065,0.013,0.019,-0.045,-0.055,0.008,-0.052,0.008,0.031
NR3C1 isoform 3 (UniProt P04150),0.061,-0.019,-0.058,-0.075,0.09,0.044,–,0.047,-0.064,-0.059
NUMB isoform 2 (UniProt P49757),–,–,–,–,–,0.304,–,–,–,0.021
MUC5AC (UniProt P98088),–,–,–,–,–,0.015,–,–,–,-0.074
NUDT5 (UniProt C9JYY9),0.098,–,-0.157,–,–,–,–,-0.069,0.034,–
